The target of assay [1] is Aryl hydrocarbon receptor (Homo sapiens) (UniProt P35869). As to the kind of experiment: qHTS assay to identify small molecule that activate the aryl hydrocarbon receptor (AhR) signaling pathway (AID 743085). Also: nearly all actives have a fitted effect of over 15% in size. Also: potency is read from the fitted curve at half-maximal effect.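 As to activation: HG2L7.5c1 human HepG2 liver cells with stably integrated DRE-driven firefly reporter; series mostly up to about 70 µM.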 A digest of the protocol:
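Luminescence read-out: ONE-Glo reagent, 30 min at room temperature, in HG2L7.5c1 HepG2 reporter cells treated 24 h at 37C. Viability was measured beforehand by CellTiter-Fluor fluorescence after 30 min at 37C.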

Assay [2] is described as follows: qHTS assay to identify small molecule that activate the aryl hydrocarbon receptor (AhR) signaling pathway - cell viability counter screen (AID 743086). Also: nearly all actives have a fitted effect of over 45% in size. Also: potency is read from the fitted curve at half-maximal effect. A digest of the protocol: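 HepG2-AhR-luc (HG2L7.5c1) cells, 4000/well, were preincubated 5 h at 37C, exposed to compound in qHTS format for 24 hr at 37C, then given CellTiter-Fluor for 30 min; viability was read as fluorescence in the reporter wells.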

The target in assay [3] is Peroxisome proliferator-activated receptor gamma (Homo sapiens) (UniProt P37231). As to the kind of experiment: qHTS assay to identify small molecule agonists of the peroxisome proliferator-activated receptor gamma (PPARg) signaling pathway (AID 743094; active = well fitted activation curve with a large enough effect in the signal ratio in the repeat runs, not every such curve was filed as active; the % refers to the signal ratio). An outline of the steps: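 HEK293H PPARg-bla cells, 5 h settle at 37C/5% CO2; compound (DMSO) 17 h, 37C; B/G FRET substrate 1 h RT; fluorescence intensity read-out. qHTS format.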

Assay [4] is described as follows: qHTS assay to identify small molecule antagonists of the peroxisome proliferator-activated receptor gamma (PPARg) signaling pathway - cell viability counter screen (AID 743194). Also: nearly all actives have a fitted effect of over 55% in size. Also: potency is read from the fitted curve at half-maximal effect. An outline of the steps:
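PPARg-UAS-bla HEK293H cells were plated, rested 5 h at 37 C, then treated with compounds plus rosiglitazone (50 nM final) for 17 h at 37 C; viability was then read by CellTiter-Glo luminescence after 30 min at room temperature.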

Assay [5] in a line: qHTS assay for small molecule agonists of the antioxidant response element (ARE) signaling pathway (AID 743202; active = well fitted activation curve with a large enough effect in the signal ratio in the repeat runs, not every such curve was filed as active; the % refers to the signal ratio; also: potency is read from the fitted curve at half-maximal effect). A digest of the protocol: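 Steps: seed ARE-bla HepG2 cells (2,000/well); incubate 5 h at 37 C; add compounds by pin tool; incubate 16 h at 37 C; add FRET substrate; read fluorescence after 2 h at RT.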
A general note: qHTS replaces the single test concentration by a dilution series.

In assay [6] the target is Peroxisome proliferator-activated receptor gamma (Homo sapiens) (UniProt P37231). As to the kind of experiment: qHTS assay to identify small molecule antagonists of the peroxisome proliferator-activated receptor gamma (PPARg) signaling pathway (AID 743191; calls by dose curve; also: nearly all actives have a fitted effect of over 30% in size; also: potency is read from the fitted curve at half-maximal effect). A digest of the protocol: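 GeneBLAzer PPARg UAS-bla HEK293H cells carrying a UAS-driven beta-lactamase reporter were plated at 3000 cells/well, preincubated 5 h at 37C, then given compound for 17 h at 37C; LiveBLAzer B/G FRET substrate was read after 1 h at room temperature.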

Assay [7] can be described thus: qHTS assay for small molecule activators of the heat shock response signaling pathway - cell viability counter screen (AID 743209). Also: nearly all actives have a fitted effect of over 50% in size. Also: potency is read from the fitted curve at half-maximal effect. An outline of the steps:
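HSE-bla HeLa; 1500 cells/well; overnight 37 C, 5% CO2; compound 5 h 37 C; LiveBLAzer B/G substrate 2.5 h RT; CellTiter-Glo 30 min RT; luminescence.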

Assay [8] can be described thus: qHTS assay for small molecule activators of the heat shock response signaling pathway (AID 743210; active = well fitted activation curve with a large enough effect in the signal ratio in the repeat runs, with a control signal flat, not every such curve was filed as active; the % refers to the signal ratio; also: potency is read from the fitted curve at half-maximal effect;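 as to activation: HeLa cells with beta-lactamase reporter driven by heat shock elements; series mostly up to about 63 µM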). A digest of the protocol:
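Activation of heat shock element-controlled beta-lactamase expression is measured in HeLa cells by LiveBLAzer FRET fluorescence, with compound exposure lasting 5 h at 37 C and substrate loading 2.5 h at room temperature.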

Assay [9] in a line: qHTS assay for small molecule agonists of the antioxidant response element (ARE) signaling pathway - cell viability counter screen (AID 743203; calls by dose curve; also: nearly all actives have a fitted effect of over 55% in size; also: potency is read from the fitted curve at half-maximal effect). A digest of the protocol: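 Luminescence read-out (CellTiter-Glo, 30 min at room temperature) measured cell viability in the same wells as the ARE beta-lactamase reporter. HepG2 ARE-bla cells were treated with compounds for 16 hrs at 37C/5% CO2.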

The nature of assay [10]: qHTS assay to identify small molecule agonists of the peroxisome proliferator-activated receptor delta (PPARd) signaling pathway - cell viability counter screen (AID 743211). Also: nearly all actives have a fitted effect of over 55% in size. Also: potency is read from the fitted curve at half-maximal effect. A digest of the protocol: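 Read-out: CellTiter-Glo luminescence, 30 min RT, measured in the same wells as the beta-lactamase reporter. Cells: GeneBLAzer PPAR delta UAS-bla HEK293H, 3000 cells/well, compound exposure 17 h at 37C.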

Values joined by “and” are separate entries in the source; they are usually repeats but may differ in a detail not shown here. Equal entries are not always repeated. Records with an inconclusive call do not appear. Where a structure was tested more than once in an assay, its records may differ in their call. Active and inactive are the calls of the source. Unless noted, calls follow the shape of the dose curve; as a rule, active = well fitted curve in the direction sought with a large enough effect in the repeat runs; inconclusive = weak or mixed curves; inactive = no such curve, though single readings can be large; an effect the other way counts as inactive or inconclusive.

Chain of Aryl hydrocarbon receptor (Homo sapiens) (P35869 whole entry, looked up): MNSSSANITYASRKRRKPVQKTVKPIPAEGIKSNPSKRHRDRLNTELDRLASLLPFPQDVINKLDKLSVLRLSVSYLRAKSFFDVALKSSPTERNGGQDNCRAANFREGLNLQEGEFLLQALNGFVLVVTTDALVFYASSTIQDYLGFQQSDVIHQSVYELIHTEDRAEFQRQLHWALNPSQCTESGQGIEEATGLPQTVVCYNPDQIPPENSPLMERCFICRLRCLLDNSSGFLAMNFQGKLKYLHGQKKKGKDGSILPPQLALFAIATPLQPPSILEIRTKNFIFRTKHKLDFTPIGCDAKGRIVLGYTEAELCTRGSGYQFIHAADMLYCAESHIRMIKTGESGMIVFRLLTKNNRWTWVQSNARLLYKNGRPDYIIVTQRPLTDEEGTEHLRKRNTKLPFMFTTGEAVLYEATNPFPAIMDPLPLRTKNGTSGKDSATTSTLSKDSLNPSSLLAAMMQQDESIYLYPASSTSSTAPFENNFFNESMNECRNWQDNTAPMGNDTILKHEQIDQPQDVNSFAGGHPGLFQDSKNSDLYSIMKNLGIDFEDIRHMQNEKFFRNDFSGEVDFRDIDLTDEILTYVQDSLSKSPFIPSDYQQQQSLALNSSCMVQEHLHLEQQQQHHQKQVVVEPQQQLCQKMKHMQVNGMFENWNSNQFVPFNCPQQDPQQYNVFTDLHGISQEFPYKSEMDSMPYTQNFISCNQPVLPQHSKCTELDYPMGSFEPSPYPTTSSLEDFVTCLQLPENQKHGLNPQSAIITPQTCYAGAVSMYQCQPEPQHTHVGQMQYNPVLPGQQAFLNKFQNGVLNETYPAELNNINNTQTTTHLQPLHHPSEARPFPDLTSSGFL
Chain of Peroxisome proliferator-activated receptor gamma (Homo sapiens) (P37231 whole entry, looked up): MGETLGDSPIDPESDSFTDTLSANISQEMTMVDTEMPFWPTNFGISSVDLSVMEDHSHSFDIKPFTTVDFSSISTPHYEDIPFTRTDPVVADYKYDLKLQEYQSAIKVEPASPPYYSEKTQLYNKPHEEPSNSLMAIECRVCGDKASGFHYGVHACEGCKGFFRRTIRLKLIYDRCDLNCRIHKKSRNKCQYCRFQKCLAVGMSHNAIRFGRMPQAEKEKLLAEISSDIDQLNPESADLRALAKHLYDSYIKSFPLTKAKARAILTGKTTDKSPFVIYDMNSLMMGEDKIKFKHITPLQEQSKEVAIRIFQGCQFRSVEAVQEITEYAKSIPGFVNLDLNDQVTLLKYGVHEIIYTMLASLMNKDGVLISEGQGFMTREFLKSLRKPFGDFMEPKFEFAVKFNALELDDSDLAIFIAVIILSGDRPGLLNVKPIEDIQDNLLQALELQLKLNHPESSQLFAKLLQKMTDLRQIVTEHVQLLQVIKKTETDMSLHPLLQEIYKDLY

As for `O=[N+]([O-])c1cc(Cl)c(Cl)c(Cl)c1Cl`, the Potency result in [1], in assay [2], in assay [3] and in assay [4] was “inactive” in each case. The Potency in assay [5] is 3.42 µM (active).

On to `C[C@@H]1C[C@H]2[C@@H]3CCC4=CC(=O)C=C[C@]4(C)[C@@]3(Cl)[C@@H](O)C[C@]2(C)[C@@]1(OC(=O)c1ccco1)C(=O)CCl`, for which the Potency result in assay [1], in [2], in [3], in [6] and in [7] was “inactive” each time. Also, the Potency in [5] is 13.3 µM (active); in assay [8], 31.6 µM (active).

With `CCCC(C)c1ccccc1O` (configuration not stated), the Potency entry in [1], in assay [2], in assay [3], in assay [6], in assay [4] and in [5] was “inactive” in each case. Also, the Potency entry in assay [9], in assay [7], in assay [8] and in [10] was “inactive” in each case.

As for `ON=C1CCCC1`, the Potency entry in [1], in assay [2], in assay [3], in assay [6], in assay [4] and in assay [5] was “inactive” each time. For the same molecule, the Potency result in assay [9], in [7], in [8] and in assay [10] was “inactive” each time.

For the molecule `NC(=NCCCCCCN=C(N)/N=C(\N)Nc1ccc(Cl)cc1)/N=C(\N)Nc1ccc(Cl)cc1`, the Potency entry in assay [1], in assay [2] and in [3] was “inactive” in each case.

Take `CCCC/C=C/CCCCO`: the Potency entry in assay [1], in assay [2], in [3], in assay [4], in assay [5] and in assay [9] was “inactive” each time. In [7], the Potency entry is “inactive”.

As to `CCOC(=O)O[C@]1(C(=O)OCCl)CC[C@H]2[C@@H]3CCC4=CC(=O)C=C[C@]4(C)[C@H]3[C@@H](O)C[C@@]21C`, the Potency entry in assay [1], in [2], in [3], in assay [4], in [9] and in assay [7] was “inactive” throughout. The Potency entry in assay [8] and in assay [10] was “inactive” each time. Further, the Potency in [5] is 10.6 µM (active).

For `COc1cc(/C=C/C(=O)O[C@H]2CC[C@]34C[C@]35CC[C@]3(C)[C@@H]([C@H](C)CCC=C(C)C)CC[C@@]3(C)[C@@H]5CC[C@H]4C2(C)C)ccc1O`, the Potency entry in assay [1], in assay [2], in assay [3], in assay [6], in [4] and in assay [9] was “inactive” each time. Further, the Potency result in assay [7] and in [10] was “inactive” in each case.

Take `CCCCCCC[N+](CC)(CC)CCCCc1ccc(Cl)cc1`: the Potency entry in [1], in [2], in [3], in assay [6], in assay [4] and in assay [9] was “inactive” in each case. Besides, in assay [7], the Potency result is “inactive”.

`O=C(NO)C1(NS(=O)(=O)c2ccc(Oc3ccc(F)cc3)cc2)CCOCC1`: the Potency result in assay [1], in assay [2], in assay [3], in assay [6], in assay [4] and in assay [9] was “inactive” throughout. Also, the Potency result in [7], in [8] and in assay [10] was “inactive” throughout.

Consider `Oc1ccc2c(c1)-c1ccccc1C2`, for which the Potency in assay [1] is 15.4 µM (active); in [5] it was 4.86 µM (active). Besides, the Potency result in [2], in assay [3], in assay [4], in assay [9], in assay [7] and in assay [8] was “inactive” in each case.

On to `CCC(C)(C)C1CCCCC1OC(C)=O` (configuration not stated), for which the Potency result in assay [1], in assay [2], in assay [3], in [6], in assay [4] and in [9] was “inactive” each time. In [10], the Potency result was “inactive”.

In the case of `CCCC1O[C@@H]2C[C@H]3[C@@H]4CCC5=CC(=O)C=C[C@]5(C)[C@H]4[C@@H](O)C[C@]3(C)[C@]2(C(=O)CO)O1` (some centres not stated), the Potency entry in assay [1], in assay [2], in assay [3], in [6], in [4] and in [9] was “inactive” throughout. Further, the Potency entry in assay [7], in [8] and in assay [10] was “inactive” throughout. Further, the Potency in assay [5] was 30.7 µM (active) and 54.5 µM (active).

For `CCC(Cl)C(Cl)C(Cl)CC(Cl)C(Cl)C(C)Cl` (configuration not stated), the Potency result in [1], in assay [2], in [3], in assay [6], in assay [9] and in assay [7] was “inactive” throughout.

In the case of `Oc1ccc(Cl)cc1Sc1cc(Cl)ccc1O`, the Potency entry in [1], in [2] and in assay [3] was “inactive” in each case. Further, the Potency in assay [6] is 13.3 µM (active); in [4], 4.89 µM (active) and 5.96 µM (active); in assay [9], 61 µM (active) and 29.8 µM (active); in assay [7], 38.8 µM (active); in assay [10], 19.5 µM (active) and 26.6 µM (active).

As to `CN(C/C=C/C#CC(C)(C)C)Cc1cccc2ccccc12`, the Potency entry in [1], in [2], in [3], in assay [6], in assay [4] and in assay [9] was “inactive” each time. For the same molecule, the Potency entry in assay [7] and in assay [8] was “inactive” throughout.

For the molecule `O=C(OCC1CO1)C1CCCCC1C(=O)OCC1CO1` (configuration not stated), the Potency entry in [1], in [2], in [3], in assay [9], in [7] and in [8] was “inactive” each time. Further, the Potency entry in assay [10] was “inactive”. Moreover, in [5], the Potency was 48.6 µM (active).

In the case of `CCOC(=O)c1nc(C(Cl)(Cl)Cl)n(-c2ccc(Cl)cc2Cl)n1`, the Potency entry in [1] and in [3] was “inactive” throughout. Besides, the Potency is 61.1 µM (active) in [2], 24.3 µM (active) in [9] and 54.9 µM (active) in [10].

`CN(C)c1ccc(SC#N)cc1`: the Potency entry in assay [1], in assay [2], in [3], in assay [9], in [7] and in assay [10] was “inactive” in each case.

As for `OCCCCCCCCCCCCBr`, the Potency entry in assay [1], in assay [2], in assay [3], in [4], in [9] and in assay [7] was “inactive” in each case. In addition, the Potency entry in [10] is “inactive”.

As for `O=C1Cc2cc(CCN3CCN(c4nsc5ccccc45)CC3)c(Cl)cc2N1`, the Potency in [1] is 15 µM (active) and inactive; in assay [10], 29.8 µM (active). For the same molecule, the Potency result in assay [2], in assay [3] and in assay [7] was “inactive” throughout.

For `CCCCCCOC(=O)c1ccc(O)cc1`, the Potency entry in assay [1], in assay [2], in assay [3], in [9], in [7] and in [8] was “inactive” each time. Also, the Potency in [10] is 38.9 µM (active) and inactive.

`CSc1ccc(C(=O)c2[nH]c(=O)[nH]c2C)cc1`: the Potency entry in assay [1], in assay [2], in assay [4], in assay [5], in [9] and in assay [7] was “inactive” in each case. Moreover, the Potency entry in assay [8] is “inactive”.

Regarding `CCc1cc(Cc2cc(CC)c(N)c(CC)c2)cc(CC)c1N`, the Potency in assay [1] was 2.73 µM (active); in assay [6] it was 38.9 µM (active); in assay [9], 54.5 µM (active); in assay [10], 54.9 µM (active). Further, the Potency entry in assay [2] is “inactive”.

The values above are taken from PubChem BioAssay (Tox21).
